Experimental data from PubChem BioAssay (Tox21).
Results filed as inconclusive are left out. Calls of active or inactive are those of the source. Unless noted, calls follow the shape of the dose curve; as a rule, active = well fitted curve in the direction sought with a large enough effect in the repeat runs; inconclusive = weak or mixed curves; inactive = no such curve, though single readings can be large; an effect the other way counts as inactive or inconclusive.

Legend:
[1] = qHTS assay for small molecules that induce genotoxicity in human embryonic kidney cells expressing luciferase-tagged ATAD5 (AID 651632); also: nearly all actives have a fitted effect of over 15% in size
In short: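 Luminescent reporter readout, HEK293T ATAD5-luc line: 16 hr drug exposure (37C, 5% CO2) followed by Amplite, 30 min RT.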

[2] = qHTS assay for small molecule agonists of the p53 signaling pathway - cell viability (AID 651633; calls by dose curve;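 also: p53RE-bla HCT reporter cells with a stable beta-lactamase p53 reporter; series mostly up to about 83 µM; nearly all actives have a fitted effect of over 30% in size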)
In short: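 p53RE-bla cells, seeded at 4,000 per well and rested 5 h at 37 C/5% CO2, received compounds in DMSO for 16 h at 37 C. CellTiter-Glo was then added, and luminescence was read after 30 min at room temperature to gauge cytotoxicity.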

[3] = qHTS assay for small molecules that induce genotoxicity in human embryonic kidney cells expressing luciferase-tagged ATAD5 - cell viability (AID 651634; calls by dose curve; also: nearly all actives have a fitted effect of over 25% in size)
In short: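 Viability read: CellTiter-Fluor fluorescence, 30 min at 37C. Cells: HEK293T, luciferase-tagged ATAD5. Exposure: 15.5 hr, 37C, 5% CO2, compound or DMSO vehicle.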

[4] = qHTS assay for small molecule disruptors of the mitochondrial membrane potential - cell viability (AID 720634; calls by dose curve;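 also: human HepG2 liver cancer cells; series mostly up to about 83 µM; nearly all actives have a fitted effect of over 20% in size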)
In short: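 HepG2, 1 hr compound, 37 C. ATP luminescence via CellTiter-Glo, 30 min RT, same well as m-MPI.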

[5] = qHTS assay to test for compound auto fluorescence at 590 nm (red) in HepG2 cells (AID 720674)
In short: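 Rose Bengal sodium served as the red fluorophore standard. HepG2 monolayers (overnight attachment, MEM with 10% FBS) were exposed to test compounds for 1 hr at 37 C and read at Ex 540/Em 590 nm.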

[6] = qHTS assay to test for compound auto fluorescence at 535 nm (green) in HepG2 cells (AID 720675)
[7] = qHTS assay to test for compound auto fluorescence at 460 nm (blue) in HEK293 cells (AID 720678)
In short: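 HEK293, 2,000 cells/well, 10% dialyzed FBS; attach 4-5 hr 37C; pin compound or DMSO; o/n 37C/5% CO2; fluorescence 405/460 nm; triamterene-equivalent units.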

[8] = qHTS assay to test for compound auto fluorescence at 590 nm (red) in HEK293 cells (AID 720679)
In short: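 Intensity at 540nm excitation and 590nm emission is reported as Rose Bengal sodium-equivalent autofluorescence. Measurements followed overnight exposure (37C, 5% CO2) of HEK293 cells, 2,000 per well, to 23 nL compound.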

[9] = qHTS assay to test for compound auto fluorescence at 535 nm (green) in HEK293 cells (AID 720680)
[10] = qHTS assay to test for compound auto fluorescence at 460 nm (blue) in HEK293 cell free culture (AID 720681)
In short: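 Test compounds were pinned into cell-free culture medium (DMEM with 10% FBS) and fluorescence was read directly at Ex/Em 405/460 nm. Signals were expressed as fluorescence equivalents of triamterene, with DMSO vehicle as control.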

[11] = qHTS assay to test for compound auto fluorescence at 535 nm (green) in HEK293 cell free culture (AID 720682)
In short: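 No cells present: wells hold DMEM supplemented with 10% FBS, into which compound or vehicle is pinned. Green emission is then recorded (485 nm excitation, 535 nm emission) and scaled to fluorescein.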

[12] = qHTS assay to test for compound auto fluorescence at 590 nm (red) in HEK293 cell free culture (AID 720683)
In short: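 Tox21 10K library compounds were pinned into cell-free DMEM with 10% FBS and fluorescence was read at excitation 540 nm. Activity is expressed as Rose Bengal sodium equivalency.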

[13] = qHTS assay to test for compound auto fluorescence at 590 nm (red) in HepG2 cell free culture (AID 720684)
In short: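 Red fluorescence (540 nm excitation, 590 nm emission) was measured after compound transfer into cell-free MEM supplemented with 10% FBS. Values are equivalencies against Rose Bengal sodium.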

[14] = qHTS assay to test for compound auto fluorescence at 460 nm (blue) in HepG2 cell free culture (AID 720685)
In short: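 Compound (23 nL) or DMSO pinned into cell-free MEM with 10% FBS; blue fluorescence read at 405/460 nm excitation/emission, expressed as auto-fluorescence equivalency to triamterene.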

[15] = qHTS assay to test for compound auto fluorescence at 535 nm (green) in HepG2 cell free culture (AID 720686)
[16] = qHTS assay to test for compound auto fluorescence at 460 nm (blue) in HepG2 cells (AID 720687)
In short: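 Cells (2,000/well in MEM with 10% FBS) attached overnight at 37 C, then were exposed to compound or DMSO for 1 hr at 37 C, 5% CO2. Fluorescence read at Ex/Em 405/460 nm, expressed as triamterene-equivalent signal.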

[17] = target: Glucocorticoid receptor (Homo sapiens) (UniProt P04150); assay: qHTS assay to identify small molecule agonists of the glucocorticoid receptor (GR) signaling pathway (AID 720691; active = well fitted activation curve with a large enough effect in the signal ratio in the repeat runs, not every such curve was filed as active; the % refers to the signal ratio)
Sequence of Glucocorticoid receptor (Homo sapiens) (P04150 whole entry, looked up): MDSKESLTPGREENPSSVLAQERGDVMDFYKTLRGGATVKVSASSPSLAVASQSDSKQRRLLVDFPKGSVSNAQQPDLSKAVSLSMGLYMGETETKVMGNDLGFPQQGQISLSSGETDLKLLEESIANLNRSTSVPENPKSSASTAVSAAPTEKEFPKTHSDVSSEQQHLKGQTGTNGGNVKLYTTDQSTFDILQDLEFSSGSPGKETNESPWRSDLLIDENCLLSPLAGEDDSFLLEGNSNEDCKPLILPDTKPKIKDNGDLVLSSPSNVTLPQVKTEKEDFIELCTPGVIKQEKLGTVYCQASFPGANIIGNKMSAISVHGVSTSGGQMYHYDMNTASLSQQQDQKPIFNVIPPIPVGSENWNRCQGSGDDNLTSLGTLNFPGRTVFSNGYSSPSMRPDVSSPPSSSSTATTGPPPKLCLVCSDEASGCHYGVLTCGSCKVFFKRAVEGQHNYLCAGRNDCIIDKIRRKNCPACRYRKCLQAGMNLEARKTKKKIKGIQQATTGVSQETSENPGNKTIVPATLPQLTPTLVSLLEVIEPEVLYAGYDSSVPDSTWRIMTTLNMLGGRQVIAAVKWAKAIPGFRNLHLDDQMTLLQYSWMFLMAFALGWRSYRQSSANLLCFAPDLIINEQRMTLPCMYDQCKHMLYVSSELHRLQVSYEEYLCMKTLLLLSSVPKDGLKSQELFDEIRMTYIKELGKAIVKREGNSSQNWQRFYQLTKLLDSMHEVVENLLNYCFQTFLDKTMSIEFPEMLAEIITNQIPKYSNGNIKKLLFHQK
In short: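 qHTS in GR-bla HeLa cells: 4 h settling at 37 C/5% CO2, 18 h compound incubation at 37 C, 2 h LiveBLAzer B/G FRET substrate at room temperature, fluorescence intensity measured.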

[18] = target: Glucocorticoid receptor (Homo sapiens) (UniProt P04150); assay: qHTS assay to identify small molecule antagonists of the glucocorticoid receptor (GR) signaling pathway (AID 720692; active = well fitted inhibition curve with a large enough effect in the signal ratio in the repeat runs, not every such curve was filed as active; the % refers to the signal ratio)
In short: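 Inhibition of glucocorticoid signalling is measured in HeLa cells with a GRE-controlled beta-lactamase reporter; cells are co-treated with compound and 5 nM dexamethasone (final) for 18 h before FRET substrate readout.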

[19] = qHTS assay to identify small molecule antagonists of the glucocorticoid receptor (GR) signaling pathway - cell viability counter screen (AID 720693); also: nearly all actives have a fitted effect of over 55% in size
[20] = qHTS assay for identifying genotoxic compounds that show differential cytotoxicity against isogenic chicken DT40 cell lines with known DNA damage response pathways - wild type cell line (AID 743012); also: potency is read from the fitted curve at half-maximal effect; nearly all actives have a fitted effect of over 60% in size
In short: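 First, wild type DT40 cells were plated at 300 per well and equilibrated about 0.5 h at 37 C/5% CO2. Next, compounds in DMSO were added and exposure lasted 40 h. Finally, CellTiter-Glo was added for 30 min at room temperature and luminescence recorded.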

[21] = qHTS assay for identifying genotoxic compounds that show differential cytotoxicity against isogenic chicken DT40 cell lines with known DNA damage response pathways - Rev3 mutant cell line (AID 743014); also: potency is read from the fitted curve at half-maximal effect; nearly all actives have a fitted effect of over 55% in size
[22] = qHTS assay for identifying genotoxic compounds that show differential cytotoxicity against isogenic chicken DT40 cell lines with known DNA damage response pathways - Rad54/Ku70 mutant cell line (AID 743015); also: potency is read from the fitted curve at half-maximal effect; nearly all actives have a fitted effect of over 60% in size
[23] = qHTS assay to identify small molecule antagonists of the androgen receptor (AR) signaling pathway - cell viability counter screen (AID 743033; also: nearly all actives have a fitted effect of over 45% in size)
[24] = qHTS assay to identify small molecule antagonists of the thyroid receptor (TR) signaling pathway - cell viability counter screen (AID 743064); also: potency is read from the fitted curve at half-maximal effect; nearly all actives have a fitted effect of over 50% in size
In short: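 Rat GH3 pituitary tumor cells stably expressing two TR response elements driving luciferase were plated, rested 4 h, then dosed with library compounds and T3 (1 nM final). After 23.5 h at 37 °C, CellTiter-Fluor was added for 30 min and fluorescence recorded.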

[25] = tested on: thyroid hormone receptor (rat, GH3 cells); assay: qHTS assay to identify small molecule agonists of the thyroid receptor (TR) signaling pathway (AID 743066; calls by dose curve)
[26] = target: Estrogen receptor (Homo sapiens) (UniProt P03372); assay: qHTS assay to identify small molecule antagonists of the estrogen receptor alpha (ER-alpha) signaling pathway (AID 743069; active = well fitted curve in the direction sought with a large enough effect in the signal ratio in the repeat runs, not every such curve was filed as active; the % refers to the signal ratio)
Sequence of Estrogen receptor (Homo sapiens) (P03372 whole entry, looked up): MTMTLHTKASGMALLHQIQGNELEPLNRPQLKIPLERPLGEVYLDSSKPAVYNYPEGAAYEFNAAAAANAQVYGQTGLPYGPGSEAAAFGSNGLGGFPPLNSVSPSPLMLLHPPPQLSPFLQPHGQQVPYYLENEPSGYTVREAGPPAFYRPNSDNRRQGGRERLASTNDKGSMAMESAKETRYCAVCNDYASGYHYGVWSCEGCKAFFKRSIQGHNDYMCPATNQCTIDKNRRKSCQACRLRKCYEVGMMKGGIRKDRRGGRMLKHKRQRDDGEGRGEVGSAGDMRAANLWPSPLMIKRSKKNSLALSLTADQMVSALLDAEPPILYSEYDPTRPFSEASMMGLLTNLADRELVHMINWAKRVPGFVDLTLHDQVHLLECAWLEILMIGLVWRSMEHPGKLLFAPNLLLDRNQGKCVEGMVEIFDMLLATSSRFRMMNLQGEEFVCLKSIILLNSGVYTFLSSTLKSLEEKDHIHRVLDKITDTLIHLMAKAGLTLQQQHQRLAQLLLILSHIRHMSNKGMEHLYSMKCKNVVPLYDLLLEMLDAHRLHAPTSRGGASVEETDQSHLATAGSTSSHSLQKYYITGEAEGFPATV
In short: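 HEK293 cells stably carrying an ER-alpha-UAS-bla beta-lactamase reporter were pre-cultured overnight in 2% charcoal-stripped FBS medium. Test compounds in DMSO were added together with 17beta-estradiol for 18 hr at 37C. Read-out was fluorescence after 2 hr with LiveBLAzer B/G FRET substrate at room temperature.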

[27] = qHTS assay to identify small molecule antagonists of the estrogen receptor alpha (ER-alpha) signaling pathway - cell viability counter screen (AID 743074; calls by dose curve; also: nearly all actives have a fitted effect of over 45% in size)
[28] = target: Estrogen receptor (Homo sapiens) (UniProt P03372); assay: qHTS assay to identify small molecule agonists of the estrogen receptor alpha (ER-alpha) signaling pathway (AID 743075; calls by dose curve)
[29] = target: Estrogen receptor (Homo sapiens) (UniProt P03372); assay: qHTS assay to identify small molecule agonists of the estrogen receptor alpha (ER-alpha) signaling pathway using the BG1 cell line (AID 743079); also: nearly all actives have a fitted effect of over 20% in size
Aromatase (Homo sapiens) = Aromatase (Homo sapiens) (UniProt P11511); assay: qHTS assay to identify aromatase inhibitors (AID 743083); also: series mostly up to about 70 µM; nearly all actives have a fitted effect of over 55% in size
Sequence of Aromatase (Homo sapiens) (P11511 whole entry, looked up): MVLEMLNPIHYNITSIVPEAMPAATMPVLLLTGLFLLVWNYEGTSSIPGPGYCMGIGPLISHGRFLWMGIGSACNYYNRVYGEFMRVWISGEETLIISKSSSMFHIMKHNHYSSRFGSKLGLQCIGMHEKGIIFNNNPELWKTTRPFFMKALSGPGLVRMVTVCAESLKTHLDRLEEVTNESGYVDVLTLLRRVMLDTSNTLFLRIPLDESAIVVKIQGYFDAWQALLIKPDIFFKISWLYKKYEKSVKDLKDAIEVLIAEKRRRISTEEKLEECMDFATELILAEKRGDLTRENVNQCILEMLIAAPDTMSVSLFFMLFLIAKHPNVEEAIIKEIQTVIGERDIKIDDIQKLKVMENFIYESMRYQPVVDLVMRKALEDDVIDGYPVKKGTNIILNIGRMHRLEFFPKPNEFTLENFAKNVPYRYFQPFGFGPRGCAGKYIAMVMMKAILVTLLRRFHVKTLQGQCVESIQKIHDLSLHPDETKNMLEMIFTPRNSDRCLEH

[30] = qHTS assay to identify aromatase inhibitors - cell viability counter screen (AID 743084);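 also: cells stimulated with testosterone during compound exposure; nearly all actives have a fitted effect of over 55% in size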
[31] = target: Acetylcholinesterase (Homo sapiens) (UniProt P22303); assay: Acetylcholinesterase (AChE) small molecule antagonists: enzyme-based qHTS assay (AID 1347397; calls by dose curve; also: nearly all actives have a fitted effect of over 55% in size); settings: Potency: AChE enzyme activity inhibition; outcome: AChE enzyme activity inhibition
Sequence of Acetylcholinesterase (Homo sapiens) (P22303 whole entry, looked up): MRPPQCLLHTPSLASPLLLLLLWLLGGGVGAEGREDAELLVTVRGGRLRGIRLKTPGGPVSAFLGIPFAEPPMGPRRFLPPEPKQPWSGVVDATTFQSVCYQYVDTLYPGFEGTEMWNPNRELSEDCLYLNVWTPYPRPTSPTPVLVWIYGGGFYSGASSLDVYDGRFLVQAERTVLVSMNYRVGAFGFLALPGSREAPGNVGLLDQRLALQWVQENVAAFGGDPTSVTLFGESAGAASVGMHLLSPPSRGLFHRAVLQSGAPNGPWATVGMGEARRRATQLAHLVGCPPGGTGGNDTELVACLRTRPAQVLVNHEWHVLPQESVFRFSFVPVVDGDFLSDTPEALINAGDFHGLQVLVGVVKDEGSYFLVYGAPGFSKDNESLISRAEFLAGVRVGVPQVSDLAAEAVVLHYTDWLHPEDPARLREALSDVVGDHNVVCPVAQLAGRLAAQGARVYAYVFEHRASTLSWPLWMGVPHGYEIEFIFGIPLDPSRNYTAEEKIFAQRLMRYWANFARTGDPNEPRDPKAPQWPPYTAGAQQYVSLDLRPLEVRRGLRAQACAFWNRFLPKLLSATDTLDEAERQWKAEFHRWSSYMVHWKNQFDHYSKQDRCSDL
In short: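 Recombinant human AChE, dispensed at 50 mU/mL, was preincubated with Tox21 10K compounds or DMSO vehicle for 30 min at room temperature. DTNB plus acetylthiocholine was then added, and thiocholine was measured colorimetrically after a further 10 min.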

[32] = target: Acetylcholinesterase (Homo sapiens) (UniProt P22303); assay: Acetylcholinesterase (AChE) small molecule antagonists: fluorescence cell-based qHTS assay (AID 1347398; calls by dose curve; also: nearly all actives have a fitted effect of over 50% in size); settings: Potency: AChE activity; outcome: AChE activity
In short: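 Human SH-SY5Y cells were plated overnight at 37 C, exposed to compound for 30 min at 37 C, 5% CO2, then given acetylthiocholine plus Thiolite Green for 40 min at room temperature; thiocholine fluorescence (Ex/Em 490/520 nm) reports endogenous AChE activity.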

[33] = target: Acetylcholinesterase (Homo sapiens) (UniProt P22303); assay: Acetylcholinesterase (AChE) small molecule antagonists: enzyme-based qHTS assay with human liver microsomes (AID 1347399; calls by dose curve; also: nearly all actives have a fitted effect of over 60% in size); settings: Potency: qHTS inhibition; outcome: qHTS inhibition
In short: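 Recombinant human AChE (50 mU/mL in the enzyme mix) and human liver microsomes (0.25 mg/mL final) were preincubated with compound and NADPH (0.25 mg/mL final) for 30 min at 37 C. Acetylthiocholine/DTNB was then added; thiocholine was read colorimetrically after 10 min at room temperature.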

Measured: Potency

C[C@H]1[C@H]2Cc3ccc(O)cc3[C@]1(C)CCN2CCc1ccccc1
inactive: [1] | [2] | [3] | [4] | [5] | [6] | [7] | [8] | [9] | [10] | [11] | [12] | [13] | [14] | [15] | [16] | [17] | [18] | [19] | [23] | [25] | [26] | [27] | [28] | [29] | Aromatase (Homo sapiens) | [30]
active: [20] 6.8 µM | [21] 15.2 µM | [22] 17.1 µM | [24] 30.4 µM

CC(=O)c1c(C)c([N+](=O)[O-])c(C(C)(C)C)c([N+](=O)[O-])c1C
inactive: [31] | [32] | [33]
